PubChem BioAssay (EPA / NIEHS)
The source made the active and inactive calls. The calls were made as follows: active = hit-call score of the fitted dose curve at least 0.9, where 1 is the maximum; inactive = score below 0.9.

Each molecule was assayed on Matrix Metallopeptidase 1 (MMP1), MMP1 (gene 4312) (assay: BSK_hDFCGF_MMP1: BioMAP Diversity Plus: hDFCGF Assay for Matrix Metallopeptidase 1 (MMP1) Biomarker Activity (AID 2283064)). Conditions: primary human foreskin fibroblasts; actives raise or lower the signal.
Method: BSK_hDFCGF is a cell-based, multiplexed-readout assay that uses foreskin fibroblast, a human skin primary cell, with measurements taken at 24 hours after chemical dosing in a 96-well plate.BSK_hDFCGF_MMP1 is an assay component measured in the BSK_hDFCGF assay. It measures MMP-1 antibody related to regulation of gene expression using ELISA technology.Data from the assay component BSK_hDFCGF_MMP1 was analyzed into 1 assay endpoint. This assay endpoint, BSK_hDFCGF_MMP1, was analyzed with bidirectional fitting relative to DMSO as the negative control and baseline of activity. Using a type of binding reporter, gain or loss-of-signal activity can be used to understand changes in the signaling as they relate to the gene MMP1. Furthermore, this assay endpoint can be referred to as a primary readout, because this assay has produced multiple assay endpoints where this one serves a signaling function. To generalize the intended target to other relatable targets, this assay endpoint is annotated to the protease intended target family, where the subfamily is matrix metalloproteinase.
The levels of cell surface (or secreted, indicated by the prefix "s") biomarker endpoints were measured by ELISA. Overt cytotoxicity to cells in confluent adherent cultures (all systems other than the BT system) was assessed by measuring total protein levels using sulforhodamine B (SRB) staining in parallel cultures at the time of biomarker measurements, indicated as SRB endpoints. For proliferation assays for adherent cell types, individual cell types are cultured at sub-confluence and relative cell numbers quantified by SRB staining at time points optimized for each system (48 h: 3C and CASM3C systems; 72 h: BT and HDF3CGF systems; 96 h: SAg system). SRB was performed by staining cells with 0.1% SRB after fixation with 10% TCA and reading wells at 560 nm.Viability and proliferation of PBMC (T cells) was quantified by Alamar Blue reduction for the SAg and BT systems. For PBMC viability (referred to as PBMC Cytotoxicity within the assay endpoint names), cells were plated (75,000/well in a 96-well plate) and then chemical samples added for 1 h before addition of activators, SEB and TSST-1 (20 ng/mL final concentration each). Cells were incubated for 90 h. Then, Alamar Blue (20 uL/well) (Invitrogen, Cat DAL1100) was added for 6 h, and the plates were read with a fluorescence microplate reader at 546/580 nm (excitation/emission). For PBMC proliferation, cells were plated and activated as above but incubated for only 16 h prior to addition of Alamar Blue. Plates were read after 6 h.

| Structure (SMILES) | outcome | AC50 |
| --- | --- | --- |
| Nc1ccc(S(=O)(=O)c2ccc(N)cc2)cc1 | inactive |  |
| CC(=O)OCCOCCOCCOC(C)=O | inactive |  |
| CCCCCCOCCO | inactive |  |
| C[C@]12C=CC(=O)C=C1CC[C@@H]1[C@@H]2C(=O)C[C@@]2(C)[C@H]1CC[C@]2(O)C(=O)CO | inactive |  |
| NCCO | inactive |  |
| Nc1nc(N)c2nc(CNc3ccc(C(=O)N[C@@H](CCC(=O)O)C(=O)O)cc3)cnc2n1 | inactive |  |
| Cc1oc(-c2ccccc2)nc1CCOc1cccc2c1ccn2CCC(=O)O | inactive |  |
| CCCc1cc(=O)[nH]c(=S)[nH]1 | inactive |  |
| CCCCCC(=O)O | inactive |  |
| Cc1cccc(C)c1O | inactive |  |
| COCCOC[C@H](CC1(C(=O)NC2CCC(C(=O)O)CC2)CCCC1)C(=O)Oc1ccc2c(c1)CCC2 (stereo not given in full) | inactive |  |
| CCCCC(CC)COC(=O)CC(C(=O)OCC(CC)CCCC)S(=O)(=O)O (stereo not given) |  | 25.7 µM (active) |
| Cc1ccccc1Cl | inactive |  |
| C1CCC(SSC2CCCCC2)CC1 | inactive |  |
| O=c1c(O)c(-c2ccc(O)c(O)c2)oc2cc(O)cc(O)c12 | inactive |  |
| Cc1ccc(C)c(O)c1C | inactive |  |
| Nc1ccc2c(c1)C(=O)c1ccccc1C2=O | inactive |  |
| Cc1cc(NC(=O)C(=O)O)cc(C)c1Oc1ccc(O)c2c1CCC2 | inactive |  |
| CCCCCCCCCCO | inactive |  |
| COc1cc(-c2nc(NC(=O)c3cc4cc(C)cc(C)c4n3CC(=O)O)sc2CCC2CCCCC2)c(OC)cc1Cl |  | 0.471 µM (active) |

| Structure (SMILES) | outcome | AC50 |
| --- | --- | --- |
| CCCCCCCCCCCCCCCC | inactive |  |
| NS(=O)(=O)c1cc2c(cc1Cl)NCNS2(=O)=O | inactive |  |
| COc1cc(S(=O)(=O)O)c(C)cc1N=Nc1c(O)ccc2cc(S(=O)(=O)O)ccc12 | inactive |  |
| Cc1c(C(=O)O)c(O)cc2c1C(=O)c1c(O)c([C@@H]3O[C@H](CO)[C@@H](O)[C@H](O)[C@H]3O)c(O)c(O)c1C2=O | inactive |  |
| CC=Cc1ccc(O)c(OC)c1 | inactive |  |
| O=C(O)CCCCC(=O)O | inactive |  |
| CC(C)(C)c1cc(O)c(C(C)(C)C)cc1O | inactive |  |
| COc1ccc2c(c1)c(CC(=O)O)c(C)n2C(=O)c1ccc(Cl)cc1 | inactive |  |
| CCCCCCCCCCCC(=O)OC | inactive |  |
| Oc1ccc2ccccc2c1N=Nc1ccccc1 | inactive |  |
| Cc1ccc2ncccc2c1 | inactive |  |
| CC(=O)C(C)=CC1C(C)=CCCC1(C)C (stereo not given) | inactive |  |
| CC(=O)Oc1ccccc1C(=O)O | inactive |  |
| Cc1ccc(C)c(C)c1 | inactive |  |
| CC1(C)NC(=O)NC1=O | inactive |  |
| Clc1cc(Cl)c(Cl)cc1Cl | inactive |  |
| Nc1ccccc1N | inactive |  |
| CN1CCCC1=O | inactive |  |
| CCOC(=O)CCC(=O)OCC | inactive |  |
| CNCc1cc(F)ccc1Oc1ccc(Cl)c(Cl)c1 | inactive |  |
